Measurements reported in PubChem BioAssay AID1159580 (chemical genetic matrix, 2015).
Values joined by “and” are separate entries in the source; they are usually repeats but may differ in a detail not shown here. Identical values can stand only once. The whole screen tested about 5,500 compounds, of which about 2,000 (36%) were called active. About 18% were inconclusive and are not listed. Cut-off read from the data, not from the text of the source: active = normalized growth mostly below about 0.91 (no sharp cut-off); inconclusive = no clear call, values can overlap the other calls; inactive = mostly above about 0.92. The list shows a part of the results.

Experiment: chemical genetic growth profiling, strain panel (AID 1159580);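 note: tested at 20 µM; growth read once vehicle control cultures reached saturation at 30 °C; 1 = growth at the plate median or of vehicle wells; lower values mean less growth of the strain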
Conditions: S. cerevisiae deletion strains, growth OD

Measured: normalized growth

CCCCOc1ccc(OCCCN2CCOCC2)cc1
0.911 (active) and 0.965 (inactive): locus YHR030C, strain SLT2, stronger effect = lower value
0.653 (active) and 0.972 (inactive): locus YJL095W, strain BCK1, stronger effect = lower value
inactive: locus YAL013W, strain DEP1, stronger effect = lower value 0.994 | locus YAL030W, strain snc1, stronger effect = lower value 0.988 | locus YBL061C, strain skt5, stronger effect = lower value 0.955 | locus YBR009C, strain hhf1, stronger effect = lower value 0.96 | locus YBR023C, strain chs3, stronger effect = lower value 0.946 | locus YBR171W, strain sec66, stronger effect = lower value 0.942 | locus YBR229C, strain ROT2, stronger effect = lower value 1 | locus YBR231C, strain swc5, stronger effect = lower value 0.935 | locus YCL011C, strain gbp2, stronger effect = lower value 0.966 | locus YCL016C, strain dcc1, stronger effect = lower value 0.928 | locus YCL029C, strain bik1, stronger effect = lower value 0.938 | locus YCL069W, strain vba3, stronger effect = lower value 0.995 | locus YCR088W, strain abp1, stronger effect = lower value 0.997 | locus YDL005C, strain med2, stronger effect = lower value 1 | locus YDL040C, strain nat1, stronger effect = lower value 0.987 | locus YDL074C, strain BRE1, stronger effect = lower value 0.841 | locus YDL101C, strain DUN1, stronger effect = lower value 0.963 | locus YDL185W, strain tfp1, stronger effect = lower value 0.979 | locus YDR001C, strain nth1, stronger effect = lower value 0.983 | locus YDR137W, strain rgp1, stronger effect = lower value 0.913 | locus YDR150W, strain NUM1, stronger effect = lower value 0.984 | locus YDR159W, strain sac3, stronger effect = lower value 0.943 | locus YDR162C, strain NBP2, stronger effect = lower value 0.952 | locus YDR297W, strain sur2, stronger effect = lower value 0.968 | locus YDR334W, strain swr1, stronger effect = lower value 0.947 | locus YDR392W, strain spt3, stronger effect = lower value 0.868 | locus YEL003W, strain gim4, stronger effect = lower value 0.918 | locus YEL037C, strain rad23, stronger effect = lower value 0.98 | locus YEL061C, strain CIN8 (second series), stronger effect = lower value 0.973 | locus YEL061C, strain CIN8, stronger effect = lower value 0.931 | locus YER016W, strain bim1, stronger effect = lower value 0.983 | locus YER110C, stronger effect = lower value 0.922 | locus YER111C, strain swi4, stronger effect = lower value 0.962 | locus YER155C, strain BEM2, stronger effect = lower value 1.04 | locus YGL078C, strain dbp3, stronger effect = lower value 0.966 | locus YGL167C, strain pmr1, stronger effect = lower value 0.966 | locus YGL173C, strain kem1, stronger effect = lower value 0.929 | locus YGL227W, strain vid30, stronger effect = lower value 0.966 | locus YGL240W, strain doc1, stronger effect = lower value 0.965 | locus YGL253W, strain hxk2, stronger effect = lower value 0.94 | locus YHR027C, strain rpn1, stronger effect = lower value 0.953 | locus YHR079C, strain IRE1 (second series), stronger effect = lower value 0.93 | locus YHR079C, strain IRE1, stronger effect = lower value 0.979 | locus YHR094C, strain hxt1, stronger effect = lower value 0.997 | locus YHR129C, strain ARP1, stronger effect = lower value 0.99 | locus YHR200W, strain rpn10, stronger effect = lower value 0.961 | locus YIL073C, strain SPO22, stronger effect = lower value 0.804 | locus YIL125W, strain kgd1, stronger effect = lower value 1 | locus YIR030C, strain dcg1, stronger effect = lower value 0.976 | locus YJL092W, strain hpr5, stronger effect = lower value 0.992 | locus YJL095W, strain BCK1 (second series), stronger effect = lower value 0.962 | locus YJL115W, strain asf1, stronger effect = lower value 0.954 | locus YJL134W, strain LCB3, stronger effect = lower value 0.999 | locus YJL154C, strain vps35, stronger effect = lower value 0.995 | locus YJL164C, strain tpk1, stronger effect = lower value 0.918 | locus YJL168C, strain set2, stronger effect = lower value 0.976 | locus YJL187C, strain SWE1, stronger effect = lower value 0.957 | locus YJR043C, strain POL32, stronger effect = lower value 0.934 | locus YJR066W, strain TOR1, stronger effect = lower value 0.884
active: locus YAL021C, strain ccr4, stronger effect = lower value 0.829 | locus YAL026C, strain drs2, stronger effect = lower value 0.0964 | locus YBR021W, strain FUR4, stronger effect = lower value 1.16 [resistant] | locus YBR279W, strain paf1, stronger effect = lower value 0.918 | locus YDL035C, strain GPR1, stronger effect = lower value 0.855 | locus YDL134C, strain PPH21, stronger effect = lower value 0.823 | locus YDL192W, strain arf1, stronger effect = lower value 0.893 | locus YDR069C, strain doa4, stronger effect = lower value 0.883 | locus YDR101C, strain arx1, stronger effect = lower value 0.916 | locus YDR195W, strain ref2 1.21 [resistant] | locus YDR318W, strain mcm21, stronger effect = lower value 0.884 | locus YDR335W, strain msn5, stronger effect = lower value 0.904 | locus YDR388W, stronger effect = lower value 0.9 | locus YDR502C, strain sam2, stronger effect = lower value 0.872 | locus YER015W, strain faa2, stronger effect = lower value 0.925 | locus YER155C, strain BEM2 (second series), stronger effect = lower value 0.407 | locus YER167W, strain BCK2, stronger effect = lower value 0.838 | locus YFR010W, strain ubp6, stronger effect = lower value 0.884 | locus YGL086W, strain mad1, stronger effect = lower value 0.906 | locus YGL248W, strain PDE1, stronger effect = lower value 0.863 | locus YGR078C, strain PAC10, stronger effect = lower value 0.828 | locus YGR135W, strain pre9, stronger effect = lower value 0.784 | locus YGR229C, strain SMI1, stronger effect = lower value 0.598 | locus YGR252W, strain gcn5, stronger effect = lower value 0.588 | locus YHR013C, strain ard1, stronger effect = lower value 0.799 | locus YHR142W, strain chs7, stronger effect = lower value 0.817 | locus YIL066C, strain RNR3, stronger effect = lower value 0.719 | locus YJL129C, strain trk1, stronger effect = lower value 0.805 | locus YJL166W, strain qcr8, stronger effect = lower value 0.89 | locus YJL187C, strain SWE1 (second series), stronger effect = lower value 0.855
